Shiga toxin inh – blocks Shiga toxin action in Vero cells. Vero cells, Shiga toxin protein synthesis inhibition reporter. inhibition, % at 38.7 µM. hit rate 9.2% among 290,000. AID 2315; in the data active = inhibition mostly above about 28%, no sharp cut-off; inactive = mostly below about 43%; also: 0% is about no effect
Cycloheximide cs – counter-screen for Shiga toxin inhibitors: cycloheximide protein synthesis inhibition | cell reporter, cycloheximide protein synthesis inhibition counterscreen | max response, % | hit rate 12% among 300,000 | AID 2314; in the data active = max response mostly above about 13%, no sharp cut-off; inactive = mostly below about 14%; also: read at 38.3 µM for the half of the compounds with a filed dose; 0% is about no effect
Pf growth 48h – P. falciparum growth inhibition at 48 hours (one generation) | P. falciparum luciferase growth in erythrocytes, 48 h | Potency, µM (doses to about 28.7 µM), inactives show at the top dose activity change, negative = inhibition, hits mostly inhibitors | hit rate 5.9% among 310,000; also: potency is read from the fitted curve at half-maximal effect; % is scaled to controls: 0 for no effect and ±100 for the full control effect
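A one-generation exposure of luciferase-tagged malaria parasites in RPMI 1640/Albumax erythrocyte culture, 37 C and 5% CO2. Inhibition is inferred from decreased luminescence after adding detection reagent.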
NS1 function inh – influenza NS1 inhibition. hit rate 0.4% among 270,000. Potency, µM (doses to about 46.1 µM), for inactives: at the top dose activity, positive = more growth; calls by dose curve; also: potency is read from the fitted curve at half-maximal effect; actives are rising curves; nearly all actives have a fitted effect of over 50% in size
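Read-out: OD600 growth recovery of NS1-expressing budding yeast. Cells grown overnight at 30C in -URA glucose medium, washed, resuspended and diluted 1:100 in 2% galactose assay medium, pH 6.0. Same strain lacking NS1 served as positive control.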
Giardia FBPA inh – inhibitors of Giardia lamblia fructose-1,6-bisphosphate aldolase; hit rate 0.71% among 290,000; purified Giardia FBPA; Potency, µM (top dose mostly 59.6 µM), without a hit: at the highest dose activity, negative = inhibition, usual class: inhibitors; also: potency is read from the fitted curve at half-maximal effect; % is scaled to controls: 0 for no effect and ±100 for the full control effect; nearly all actives have a fitted effect of over 55% in size
Target sequence (A8B2U2 whole entry, looked up): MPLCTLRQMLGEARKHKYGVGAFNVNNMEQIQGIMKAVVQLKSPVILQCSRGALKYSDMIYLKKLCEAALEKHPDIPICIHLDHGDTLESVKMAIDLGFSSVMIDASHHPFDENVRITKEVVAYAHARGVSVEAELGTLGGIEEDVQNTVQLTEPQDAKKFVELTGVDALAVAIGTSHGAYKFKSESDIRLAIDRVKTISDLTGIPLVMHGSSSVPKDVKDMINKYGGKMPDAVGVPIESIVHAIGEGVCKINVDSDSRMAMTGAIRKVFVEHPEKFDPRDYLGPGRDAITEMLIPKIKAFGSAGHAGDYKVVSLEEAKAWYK
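Giardia FBPA (40 nM reagent) was preincubated 10 min at RT with compound (up to 57.5 uM final), then substrate plus GAPDH/TPI/NAD/arsenate coupling system with diaphorase/resazurin was added; resorufin fluorescence (525/598 nm) was read after 20 min.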
Pf growth 96h – inhibits malaria parasite growth, 96 h; Potency, µM (top dose mostly 28.7 µM), for the others: at the top dose activity change, negative = inhibition, actives largely listed as inhibitors; hit rate 6.9% among 320,000; AID 504834; P. falciparum luciferase reporter growth, 96 h; also: potency is read from the fitted curve at half-maximal effect; % is scaled to controls: 0 for no effect and ±100 for the full control effect
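Plates of compound plus infected erythrocytes (2% hematocrit, 0.05% parasitemia final) incubate 96 hours, 37 C, 5% CO2. Detection reagent added; reduced luminescence from the parasites' luciferase reporter flags inhibition.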
* hit, by the source's call; ? = inconclusive; . = not tested or not shown; [ ] = another dose, or the depositor's remark. A selection: hits, their analogues and other compounds. The true share with any hit is near 21%. Unless noted, calls follow the shape of the dose curve; as a rule, active = well fitted curve in the direction sought with a large enough effect; inconclusive = small, poorly fitted or top-dose-only effect, or another doubt; inactive = no such curve, though single readings can be large; an effect the other way counts as inactive or inconclusive.

SMILES	Shiga toxin inh	Cycloheximide cs	Pf growth 48h	NS1 function inh	Giardia FBPA inh	Pf growth 96h
O=C(NCC1COc2ccccc2O1)c1cccc(S(=O)(=O)NCc2ccccc2)c1 (centres undefined)	.	.	?	.	.	-16%
O=C(NCCN1CCOCC1)c1cc(-c2ccc(O)cc2)on1	.	.	.	-17%	.	.
COc1ccccc1N1CCN(C(=O)c2c(-c3ccccc3)noc2C)CC1	-19	-3	-8%	-60%	4%	?
O=C(c1ccco1)N1CCN(c2ccc(Cl)cc2)CC1	79*	37*	34%	-18%	1%	1%
CCC(=O)NC(=S)Nc1ccc(N2CCOCC2)cc1	96*	28*	81%	8%	10%	37%
Cc1ccc(CNC(=O)CC(C)S(=O)(=O)c2ccc3c(c2)NC(=O)CO3)cc1 (centres undefined)	-7	-2	6%	-9%	.	9.3µM*
CN1C(=O)[C@H]2[C@@H](/C=C/c3ccccc3)N3C(=O)CN(CC4CC4)C(=O)[C@@]3(C)[C@H]2C1=O	-3	-2	42%	13%	-14%	80%
Cc1ccc2oc(C(=O)NCc3ccc4c(c3)OCO4)c(C)c2c1	2	24*	33%	-124%	-6%	86%
COc1cc(NC(=O)CCS(=O)(=O)c2ccc3c(c2)oc(=O)n3C)cc(OC)c1OC	-7	1	-29%	10%	.	2.3µM*
Cc1ccccc1OCC(=O)NCCCNC(=O)c1ccncc1	-7	1	13%	1%	5%	-27%
CC(=O)N1CCN(S(=O)(=O)c2cccc(C(=O)OCC(=O)N(CCC#N)c3ccc(F)cc3)c2)CC1	.	.	-22%	.	.	?
CN(C)c1ccnc2sc3c(=O)n(-c4ccccc4)cnc3c12	19	12*	12%	-2%	-4%	41%
COc1ccc(/C=C2\NC(=S)N(CC3CCCO3)C2=O)c(OC)c1C (centres undefined)	3	13	.	-6%	-10%	3%
O=S(=O)(Nc1ccc(O)c2ccccc12)c1ccc(Br)cc1	-5	-3	4.7µM*	-1%	.	?
O=C(Cn1cccc1)N1CCc2ccccc21	17	17	-2%	7%	7%	21%
COc1cccc(NC(=S)NN=C2CCCCCC2)c1	53*	26*	139%	11%	4%	?
COc1ccc(-c2nnc(NC(=O)c3ccco3)s2)cc1	53	27*	81%	-11%	-1%	9%
O=C(Nc1ccc(F)cc1)N1CCOCC1	23	-2	20%	-3%	2%	?
O=C(c1ccco1)N1CCN(Cc2ccccc2F)CC1	1	9	425%	7%	?	-48%
Cc1ccc(C2c3[nH]c4ccccc4c3C[C@H]3C(=O)N(c4ccccc4C(=O)NCCN4CCOCC4)C(=O)N23)cc1 (some centres undefined)	1	-2	15µM*	-20%	-3%	?
CCSc1nnc(NC(=O)c2c(-c3ccccc3Cl)noc2C)s1	71	5	.	?	25%	5.9µM*
COc1cc(C(=O)Nc2ccc3nc4n(c(=O)c3c2)CCCC4)ccc1Br	-4	18	8.3µM*	2%	6%	-3%
CCC(C)N1C(=O)N(c2cccc(Cl)c2)C(C)(O)CC1(C)C (centres undefined)	19	-6	-17%	-3%	6%	-14%
Cc1onc(-c2c(F)cccc2Cl)c1C(=O)N1CCc2ccccc2C1	22	-3	5.9µM*	-7%	-5%	?
Cc1ccc(C)c(S(=O)(=O)N2CCN(c3nc(CN4CCOCC4)nc4sc(C)c(C)c34)CC2)c1	.	.	12µM*	.	.	12µM*
SMILES	Shiga toxin inh	Cycloheximide cs	Pf growth 48h	NS1 function inh	Giardia FBPA inh	Pf growth 96h
C=CCNC(=O)c1sc(-c2ccccc2)nc1C	42*	17*	45%	-1%	4%	82%
O=S(=O)(c1ccccc1)N(CC(F)(F)F)c1ccc(C(O)(C(F)(F)F)C(F)(F)F)cc1	-14	-5	.	.	-7%	.
COc1ccnc(CSC(N)=Nc2ccccc2OC)c1	91*	75*	40%	4%	?	?
COP(=O)(OC)C(Nc1ccc(C)cc1)c1ccc([N+](=O)[O-])cc1 (centres undefined)	25*	44*	41%	-1%	0%	24%
COCCN(C(=O)C(C)C)c1nnc(-c2cccc(C)c2)s1	26	11	?	-21%	1%	2%
N#Cc1ccc(CO/N=C/c2ccccc2)cc1	76*	41*	231%	.	2%	67%
C1CCC(CNc2c3c(nc4nnnn24)CCCC3)CC1	1	-4	?	4%	3%	13µM*
CCCNC(=O)NC(=O)CN1C(=O)NC(C)(c2ccc(C)cc2)C1=O (centres undefined)	7	6	-18%	3%	12%	13µM*
CN(C)c1ncc2nc(-c3cccs3)c(=O)n(-c3ccccc3)c2n1	.	.	.	.	4%	.
Nc1ccn([C@@H]2O[C@H](COC(=O)C34CC5CC(CC(C5)C3)C4)[C@@H](O)[C@@H]2O)c(=O)n1	.	.	.	-3%	.	.
CC(C)CNC(=S)NC1CC2CCCC(C1)N2Cc1ccco1 (centres undefined)	-18	-2	-17%	1%	4%	12µM*
O=C(CCC(=O)OCC(=O)c1ccc(Br)cc1)NC1CCCCC1	-6	-1	-7%	1%	5%	.
COCCC(=O)N1CCc2ccc(NC(=O)c3ccc(C(F)(F)F)cc3)cc2C1	26*	14	3%	9%	11%	0%
CCOc1ccc(-c2nc(C#N)c(NCC(C)C)o2)cc1	15	-1	?	-18%	1%	.
O=C(O)c1ccc(CSc2nnnn2-c2ccc(F)cc2)cc1	-7	-1	13%	1%	9%	-11%
COCCN(C(=O)c1ccco1)c1nc(-c2ccccc2)cs1	.	10	72%	-30%	-4%	?
Cc1c(C(=O)NCc2ccc3c(c2)OCO3)oc2ccc(S(=O)(=O)N3CCCCCC3)cc12	-12	-3	13µM*	-32%	6%	?
Cn1c(=O)c(-c2cccs2)nc2cnc(Oc3ccccc3)nc21	.	.	.	.	-2%	.
COc1ccc(NC(=O)Nc2ccc3nonc3c2)cc1	66*	34*	104%	-2%	-16%	127%
CCN1CCN(C(=O)c2cccc(OC3CCN(S(=O)(=O)N(C)C)CC3)c2)CC1	16	27*	1%	13%	.	11%
Cc1cc(C)cc(NC(=O)c2ccc(NC(=O)c3ccco3)cc2)c1	-8	1	?	-1%	-2%	3%
Cc1cccc(C)c1OCC(O)CN(Cc1ccccc1O)C1CCCCC1 (centres undefined)	22	-2	0.26µM*	.	2%	0.26µM*

Assay outcomes: PubChem, National Center for Advancing Translational Sciences (NCATS)
